Rows were chosen to be rich in hits. Some 4% of all compounds tested hit in one or more screens of this group.
HIF-2a inh = HIF-2a reporter inhibitors, primary screen, luminescence, 786-0 RCC cells. 786-0 RCC cells HIF-2a reporter, luciferase luminescence, overnight. inhibition, % at 18.8 µM. 0.72% of 360,000 active. AID 624352, 2012;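 active means inhibition of the luminescence signal of 40% or more relative to plate controls, in a single-dose primary screen at 18.75 µM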
CF NFkB block = inhibitors of PAF-induced NF-kB signaling, primary screen, cell-based, GFP fluorescence, uHTS; KKLEB NF-kB-GFP reporter, GFP fluorescence overnight; AID 588850, 2011; inhibition, % at 5 µM; 0.86% of 360,000 active;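 active means at least 50% inhibition at 5 µM, scaled per plate between neutral and stimulator controls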;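 further: PAF is a Pseudomonas aeruginosa culture filtrate used as stimulus; plate controls were PAF-stimulated DMSO wells for no effect and unstimulated DMSO wells for full effect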
TROY NFkB inh = inhibitors of TROY-driven NF-kB signaling, primary screen, Q293 LMP1-TROYcd cells, NF-kB luciferase, uHTS. inhibition, % at 10 µM. Q293 LMP1-TROYcd NF-kB luciferase reporter, 4 h. 0.98% of 360,000 active;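 active means compounds whose plate-normalised and pattern-corrected inhibition of the luciferase reporter signal at the single screening dose is 50% or more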
TWEAK Fn14 block = inhibitors of TWEAK-Fn14 signaling, primary screen, luciferase reporter cells, uHTS | TWEAK-stimulated Fn14 reporter cells, luciferase luminescence, 8 h | inhibition, % at 10 µM | 2% of 360,000 active; in the data active means inhibition above about 50%
KKLEB tox = cytotoxicity in KKLEB CF airway cells, primary screen, cytotoxicity control for CF NF-kB inhibitor project, cell-based, uHTS, fluorescence assay plates; activity change (cytotoxicity), % at 5 µM; 0.36% of 360,000 active; AID 602141, 2011; KKLEB CF airway cells viability, ATPlite luminescence, overnight; hits give low values; cells stimulated with P. aeruginosa culture filtrate;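 active means corrected activity change at or below -50% at 5 µM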
Peg3 prom inh = Peg3 promoter-driven luciferase inhibitors, primary screen, cell-based, HeLa, luciferase luminescence; HeLa PEG-Prom luciferase reporter, overnight; inhibition, % at 20 µM; 1.7% of 360,000 active; AID 588405, 2011;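 active means inhibition of at least 50% at 20 µM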
Starred values were filed as active, the others as inactive; . = not tested or not shown.

SMILES	HIF-2a inh	CF NFkB block	TROY NFkB inh	TWEAK Fn14 block	KKLEB tox	Peg3 prom inh
O=C1N(c2ccccc2)C[C@@H]2C[C@@H](c3cc4ccccc4o3)N3CCC[C@@]123	-8	87*	48	84*	-66*	105*
Cc1cccc(OCC(O)Cn2c(=N)n(Cc3ccccc3)c3ccccc32)c1 (stereo not given)	16	-4	5	-12	-5	2
Cc1cccc(C)c1OCC(=O)N/N=C/c1ccncc1	22	15	-9	-10	-16	8
C=CC[C@@H](CC(=O)N(CCO)Cc1ccccc1)C(=O)N[C@H](COC(=O)[C@@H](CC=C)Cc1ccc(F)cc1)Cc1c[nH]c2ccccc12	-15	19	36	51*	-25	55*
CNc1ccccc1C(C)(C)c1cc(-c2ccc(F)cc2)no1	26	-6	31	54*	-5	22
Cc1cc(C)c2nc(N3CCCC(C(=O)NCCCN4CCOCC4)C3)sc2c1 (stereo not given)	-92	4	-54	2	-8	-160
CSc1ccc(C=NNc2ccc(S(=O)(=O)Nc3ccccc3C(=O)O)cc2[N+](=O)[O-])cc1	-1	20	4	6	9	-12
O=C(NC1CCCCC1)C1CCN(c2nnnn2-c2ccccc2)CC1	8	2	-4	-4	-4	16
CCOc1ccc(N2CC(C(=O)Nc3ccc4c(c3)OCO4)CC2=O)cc1 (stereo not given)	12	-10	-13	17	-2	-3
S=C(NCCCCN(Cc1ccc(Cl)cc1)c1ccc(Br)cn1)NCCCc1cnc[nH]1	-14	14	0	-20	-16	96*
CCc1c(C)sc(NC(=O)CN2CCN(C(=O)c3ccco3)CC2)c1C(=O)OC	22	0	2	-10	-13	29
NC1=CC(=O)C(=O)c2ccccc21	0	68*	-13	-66	-26	55*
CS(=O)(=O)c1ccc2nc(NC(=O)c3cccs3)sc2c1	-25	23	34	69*	-27	-85
COc1ccc(-c2cc3ccc(OC)cc3cn2)cc1	-146	-23	42	86*	-48	-126
Cc1cc(C)n(-c2nc(NC(C)(C)C)nc(NC(C)(C)C)n2)n1	16	-6	4	-7	-7	16
COc1ccc(OC)c(CCNC(=O)c2ccc3c(c2)N(Cc2ccccc2)CCS3)c1	5	-5	22	9	1	22
O=C(/C=C/c1ccc(F)cc1)NC(=S)N1CCCCC1c1cccnc1 (stereo not given)	0	-2	-20	-5	2	1
N#Cc1cc2ccncc2c2ccccc12	22	6	3	-3	-22	11
Cc1[nH]n2c(=O)cc(-c3ccc([N+](=O)[O-])cc3)nc2c1-c1ccccc1	13	22	3	-80	-11	58*
CN1CCc2c(sc(NC(=O)c3ccc4ccccc4c3)c2C(N)=O)C1	-167	-36	28	-27	-10	-23
COc1ccc(-c2cc(=O)oc3c(C)c(OC(C)C(C)=O)ccc23)cc1 (stereo not given)	26	19	29	-16	-8	52*
Cc1nc([N+](=O)[O-])c(Br)n1CC(=O)c1ccc2ccccc2c1	11	64*	23	14	-52*	47
Cc1ccc(-n2c(C)cc(C(=O)COC(=O)C3=NNC(=O)CC3)c2C)cc1	50*	9	5	16	-2	-1
CCC(=O)N(CCc1ccccc1C)Cc1cc2ccc(C)cc2[nH]c1=O	12	-3	16	1	4	25
O=C(O)c1ccc(S(=O)(=O)NC2CCCCCC2)cc1	-1	22	-7	6	9	1
SMILES	HIF-2a inh	CF NFkB block	TROY NFkB inh	TWEAK Fn14 block	KKLEB tox	Peg3 prom inh
CCCc1cc(N2CCOCC2)n2ncc(-c3ccccc3)c2n1	-110	1	52*	58*	5	-98
O=C(NCCC1=CCCCC1)c1ccc(F)cc1	-77	-3	-23	54*	1	-88
CN(C(=O)COC(=O)/C=C/c1cn(-c2ccccc2)nc1-c1ccc2c(c1)OCCO2)C1CCS(=O)(=O)C1 (stereo not given)	-6	-8	13	2	-4	-7
O=C(Nc1ccc2oc(-c3ccccc3F)nc2c1)c1ccc2c(c1)OCCO2	-273	-13	60*	72*	10	-77
c1ccc(COc2ncnc3c2ncn3CCCNCC2CCCO2)cc1 (stereo not given)	1	4	-4	8	3	-7
C=CCn1c(C)cc(C(=O)COC(=O)CNC(=O)c2ccccc2)c1C	-23	6	85*	89*	-3	-7
CC1=Nc2ccccc2/C1=C/c1sc(=S)n(-c2cccc(C(=O)O)c2)c1O	41*	-24	20	19	-9	-21
COC(=O)c1ccccc1NC(=S)NC(=O)c1ccccc1	-21	-24	.	84*	-12	4
COc1ccc(CCn2c(N)c(C(=O)NCc3ccco3)c3nc4ccccc4nc32)cc1	-89	4	65*	61*	-4	23
COc1ccc(CCC(=O)Nc2nc3ccccc3[nH]2)cc1OC	-34	4	10	-1	-4	-38
Cc1cc(NC(=O)c2cc(-c3ccc(C)s3)nc3ccccc23)no1	0	-44	-22	-29	1	1
c1ccc2sc(Sc3ncnc4sccc34)nc2c1	-41	72*	17	83*	-44	-56
CCN1CCN(Cc2ccc(NC(=O)c3cc(NC(=O)c4ccc5n[nH]nc5c4)cc(OC)c3)cc2C(F)(F)F)CC1	-2	5	4	8	-3	-10
CC(=O)N1CCN(c2nnc(-c3ccc(C)cc3)c3ccccc23)CC1	-2	8	52*	1	2	-18
O=C(Nc1nc2c(s1)CCCC2)C1COc2ccccc2O1 (stereo not given)	-44	-2	71*	82*	-14	-76
CC(NC(=O)c1ccc(N(C)C)cc1)C(c1cccs1)N1CCN(C)CC1 (stereo not given)	-102	-25	62*	44	-3	-124
O=C(NC1CCCCC1)C(c1ccc(F)cc1)N(CCc1ccccc1)C(=O)CN1C(=O)c2ccccc2S1(=O)=O (stereo not given)	0	19	11	3	-20	79*

Source: PubChem (Sanford-Burnham Center for Chemical Genomics)
